Measured values taken from PubChem BioAssay AID488969 (Vanderbilt High Throughput Screening Facility, 2010).
Whole data set: some 110,000 compounds, median “z-score” near -0.1, cut for the highest 2% near 2. This excerpt belongs to a sample that is enriched for the highest values. Active and inactive are the calls of the source.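 How the source made its calls: active means z-score in the third read window above 3 or below -3; inactive means the rest.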

What follows are compounds tested against Metabotropic glutamate receptor 8 (Rattus norvegicus) (UniProt P70579) (assay: rat mGluR8 modulators via GIRK flux, primary screen, cell-based, thallium flux, HTS (AID 488969)). Conditions: HEK293 rat mGluR8, GIRK (G protein-gated inwardly rectifying potassium channel) thallium flux, FluoZin2; at 10 µM; stronger effect = higher value; submaximal glutamate (EC20) added with thallium.
Metabotropic glutamate receptor 8 (Rattus norvegicus), sequence (P70579 whole entry, looked up): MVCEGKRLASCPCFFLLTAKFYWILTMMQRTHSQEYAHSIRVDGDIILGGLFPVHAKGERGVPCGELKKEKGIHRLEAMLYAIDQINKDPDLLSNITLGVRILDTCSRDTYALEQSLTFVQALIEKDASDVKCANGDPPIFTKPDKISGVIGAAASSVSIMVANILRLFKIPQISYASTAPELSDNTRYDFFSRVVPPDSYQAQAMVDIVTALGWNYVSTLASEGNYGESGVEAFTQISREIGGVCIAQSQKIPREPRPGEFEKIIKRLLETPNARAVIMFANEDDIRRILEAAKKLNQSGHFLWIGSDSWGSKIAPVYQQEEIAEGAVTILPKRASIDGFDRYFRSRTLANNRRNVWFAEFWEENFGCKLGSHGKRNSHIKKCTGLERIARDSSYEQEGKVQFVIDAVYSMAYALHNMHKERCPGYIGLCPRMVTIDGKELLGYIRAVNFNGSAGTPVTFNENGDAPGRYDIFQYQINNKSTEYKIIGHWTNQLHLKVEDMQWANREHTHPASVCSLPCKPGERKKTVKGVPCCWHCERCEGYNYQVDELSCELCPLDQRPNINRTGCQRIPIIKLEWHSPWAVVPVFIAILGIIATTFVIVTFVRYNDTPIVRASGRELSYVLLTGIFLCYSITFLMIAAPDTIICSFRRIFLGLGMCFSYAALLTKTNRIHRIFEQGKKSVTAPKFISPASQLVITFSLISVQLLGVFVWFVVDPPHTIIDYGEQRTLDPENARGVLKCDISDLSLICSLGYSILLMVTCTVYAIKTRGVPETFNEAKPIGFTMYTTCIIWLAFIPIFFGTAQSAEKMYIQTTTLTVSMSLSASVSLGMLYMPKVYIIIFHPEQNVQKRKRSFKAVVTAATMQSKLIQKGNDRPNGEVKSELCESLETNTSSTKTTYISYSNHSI

Row | SMILES | z-score
1 | C=C(C)CSc1nnc(CCNC(=O)OC(C)(C)C)o1 | 2.19
2 | COc1cccc(N(CC(=O)NCc2cccnc2)S(C)(=O)=O)c1 | 3.97 (active)
3 | COC(=O)CSC1=C(C#N)C(=O)NC(c2ccccc2)S1 (stereo not drawn) | -0.603
4 | O=C(O)c1ccccc1NC(=S)NC(NC(=O)c1ccccc1[N+](=O)[O-])C(Cl)(Cl)Cl (stereo not drawn) | -0.103
5 | Nc1cc2c(cc1C(=O)c1ccccc1)OCCO2 | 0.199
6 | O=C(NCCCN1CCCCC1)c1ccc2c(c1)NC(=O)C(N1CCCCC1)S2 (stereo not drawn) | 0.905
7 | Cc1ccc(C(=O)NCCSc2ccc(Cl)cc2)cc1S(=O)(=O)Nc1ccccc1 | -0.43
8 | O=C1CCC2CCCCC2(O)O1 (stereo not drawn) | -0.0285
9 | O=S1(=O)CC(NCc2ccccc2)C(Nc2ccccc2)C1 (stereo not drawn) | 2.43
10 | COCc1c(C(=O)N2CCN(c3ccc(C(F)(F)F)cn3)CC2)oc2ccccc12 | -0.0186
11 | COc1ccc(NC(=O)CSc2nnc(Cn3cnc4ccccc43)n2C)cc1 | 0.66
12 | Cc1cccc(Oc2nc(-c3ccccc3)cc(C)c2S(C)(=O)=O)c1C | 0.102
13 | COC(=O)c1cc(NC(=O)c2ccoc2C)cc(C(=O)OC)c1 | 4.89 (active)
14 | CN(C)S(=O)(=O)c1cccc(C(=O)Nc2cc(Cl)cc(Cl)c2)c1 | -0.468
15 | Cc1ccc(Nc2nc3nonc3nc2N(C)C)cc1 | -0.0276
16 | COc1cc2c(cc1NC(=O)COc1ccccc1OC)oc1ccccc12 | 5.54 (active)
17 | O=C(CC1Nc2ccccc2NC1=O)NCCc1ccccc1 (stereo not drawn) | -0.0324
18 | Cc1ccc(S(=O)(=O)Cc2ccc(C(=O)NCc3ccc4c(c3)OCO4)o2)cc1 | -0.326
19 | O=C(NCc1ccccc1)c1cnc2n(c1=O)CCS2 | -0.0906
20 | O=c1[nH]c2ccccc2n1CCC1CCCCC1 | 5.05 (active)
21 | Cc1nc(NC(=O)C2CC2)sc1C(=O)N(C)C | -0.405
22 | COc1cc(NC(=O)c2ccco2)ccc1NC(=O)C(C)C | 0.332
23 | Cc1nc2sccn2c(=O)c1Cl | 0.324
24 | Clc1cccc(-c2ccc(/C=N/n3cnnc3)o2)c1Cl | 8.91 (active)
25 | Cc1cc([N+](=O)[O-])ccc1NC(=S)NC(=O)C(c1ccccc1)c1ccccc1 | 0.175

Row | SMILES | z-score
26 | CNC(=S)SCCOc1ccc(C)cc1 | 6.37 (active)
27 | CN(C)S(=O)(=O)c1cccc(NC(=O)COc2cccc(C#N)c2)c1 | 3.82 (active)
28 | COn1c2c(c3c4no[n+]([O-])c4ccc31)CCCC2 | -0.414
29 | CCc1nc(N)c(C#N)c(-c2cccc3ccccc23)c1C | 0.197
30 | Cc1ccccc1Nc1nc(-c2ccccc2)c(C(=O)Nc2cccnc2)s1 | 0.177
31 | C#CCN(C)CC/C=C1\c2ccccc2CSc2ccccc21 | 1.63
32 | O=C(COc1cccnc1[N+](=O)[O-])Nc1cccc(S(=O)(=O)N2CCCCC2)c1 | -0.289
33 | COc1ccc(-c2oc3ncn(CCN4CCOCC4)c(=N)c3c2-c2ccc(OC)cc2)cc1 | 2.6
34 | CCc1cccc(NC(=O)CN(c2ccc(OC)cc2)S(=O)(=O)c2c(C)n[nH]c2C)c1 | 0.317
35 | Cc1nn(-c2ccccc2)c(Cl)c1C(=O)OC(C)C(=O)Nc1ccc2c(c1)OCO2 (stereo not drawn) | -0.936
36 | CCSc1nnc(NC(=O)[C@@H](NC(=O)c2ccccc2)C(C)C)s1 | -0.168
37 | COc1ccc(C(=O)NC(=S)Nc2ccc3c(c2)Cc2ccccc2-3)cc1 | 0.991
38 | CC1CCN(S(=O)(=O)c2ccc3c(c2)oc(=O)n3CC(=O)N2c3ccccc3CC2C)CC1 (stereo not drawn) | 0.0729
39 | C/C(=N\NC(=O)c1ccccc1C)c1cccc([N+](=O)[O-])c1 | -0.192
40 | COc1ccccc1C(OC(=O)c1cccs1)C(=O)NCC1CCCO1 (stereo not drawn) | -0.383
41 | COc1ccccc1Nc1nc2nonc2nc1N1CCC(C)CC1 | -0.00241
42 | CCC(C)(C)NC(=O)CN(Cc1cccs1)C(=O)CNS(=O)(=O)c1ccc(C)cc1 | 0.191
43 | Cc1ccc(C(=O)OCC(=O)Nc2sc3c(c2C#N)CCC3)cc1 | -0.0585
44 | Cc1ccc(C)c(NC(=O)CSc2nnc(CCNC(=O)OC(C)(C)C)o2)c1 | 0.761
45 | CCN(CC)S(=O)(=O)c1cccc(-c2nnc(C(=O)c3ccc(C(F)(F)F)cc3)o2)c1 | -0.091
46 | Cc1ccc(NC(=O)CSCC#N)cc1Cl | -0.0832
47 | CSc1nc(-c2ccccc2)nc(SC)c1C(C)=O | -0.493
48 | O=C(O)/C=C\C(=O)Nc1ccccc1F | 0.0594
49 | CCCC(=O)NC(c1cccs1)c1cc([N+](=O)[O-])c2cccnc2c1O (stereo not drawn) | 2.37
50 | CN(C)C(=O)COc1ccc2ccc(=O)oc2c1 | -0.168

Row | SMILES | z-score
51 | O=c1cc(CN2CCOCC2)nc(C2CC2)[nH]1 | 5.57 (active)
52 | CSc1ccc(/C=c2\s/c(=C\C(=O)C(C)(C)C)n(CC(=O)NCCC3=CCCCC3)c2=O)cc1 | -0.0802
53 | CC1CCCCN1CCNc1nc(=S)[nH]c2ccccc12 (stereo not drawn) | -0.105
54 | CCN(CC)S(=O)(=O)c1csc(C(=O)NC2CCCCC2)c1 | 0.101
55 | C=CCNC(=S)N/N=C(\C)c1cc(OC)c(OC)c(OC)c1 | -0.183
56 | CCOCCCNC(=O)CN1C(=O)CSc2cc(S(=O)(=O)N3CCCCCC3)ccc21 | -0.263
57 | CC1(C)CC(=O)N(CC(=O)NC2CCCC2)c2ccccc2S1(=O)=O | -0.29
58 | NC(=O)NC(=O)CSc1nc(C2CCCCC2)n(-c2ccccc2)n1 | -0.264
59 | Cc1cc(Nc2ccc3c(c2)OCCO3)c2ccccc2n1 | 0.143
60 | CCc1nnc(NC(=O)c2cc(-c3ccccc3)nn2-c2ccccc2)s1 | 0.27
61 | Cn1c(CSc2nc3ccccc3s2)n[nH]c1=S | 1.41
62 | C=CCN(C)CC/C=C1\c2ccccc2CSc2ccccc21 | 1.99
63 | O=C1CCc2cc(S(=O)(=O)NC(C(=O)NCc3cccnc3)c3ccccc3)ccc2N1 (stereo not drawn) | -0.174
64 | CCCNC(=O)Cc1c(OC)ccc2cc(Br)ccc12 | 0.421
65 | CCOc1ccc(CN(Cc2ccco2)S(=O)(=O)c2ccc(-n3cnnn3)c(OC)c2)cc1 | 2.75
66 | Cc1cc(C)nc(NC(=O)CCC2CCCC2)c1 | -0.0409
67 | COc1ccc(C(CC(=O)O)NC(=O)c2ccccc2)cc1OC (stereo not drawn) | -0.105
68 | Cc1cc(C)n2nc(C(=O)NCc3ccccc3)cc2n1 | 0.128
69 | Cc1ccc(NC2=C(CC(=O)O)C(c3ccccc3)N(c3ccc(C)cc3)C2=O)cc1 (stereo not drawn) | -0.426
70 | CCOC(=O)c1c(-c2ccccc2)csc1NC(=O)c1nn(CC)cc1Br | -0.101
71 | Cc1cccc(Oc2ccccc2NC(=O)c2cnccn2)c1 | -0.109
72 | O=C(NC(=S)NC1CCCCCC1)c1cncc(Br)c1 | 6.87 (active)
73 | Cc1ccc(OCC(=O)NC(=S)Nc2cccc(C)n2)cc1 | 1.99
